Several values for one entry are separate records, joined by “and”; a condition that tells them apart may be missing. Equal entries are not always repeated. In all, about 16,000 compounds went through this assay and about 5,700 (36%) were called active. Another 24% or so got no clear call; they are omitted. Some of the results follow. Unmarked numbers belong to inactive results. Calls follow the shape of the dose curve; as a rule, active = well fitted curve in the direction sought with a large enough effect; inconclusive = small, poorly fitted or top-dose-only effect, or effect the other way; inactive = no such curve, though single readings can be large or run the other way.
% is scaled to controls: 0 for no effect and ±100 for the full control effect.

The target of the test is Cytochrome P450 1A2 (Homo sapiens) (UniProt P05177). Put plainly: Cytochrome panel assay with activity outcomes. The following applies: recombinant CYP, pro-luciferin dealkylation, luminescence, p450-cyp1a2; series mostly up to 57.1 µM.
Cytochrome P450 1A2 (Homo sapiens), sequence (P05177 whole entry, looked up): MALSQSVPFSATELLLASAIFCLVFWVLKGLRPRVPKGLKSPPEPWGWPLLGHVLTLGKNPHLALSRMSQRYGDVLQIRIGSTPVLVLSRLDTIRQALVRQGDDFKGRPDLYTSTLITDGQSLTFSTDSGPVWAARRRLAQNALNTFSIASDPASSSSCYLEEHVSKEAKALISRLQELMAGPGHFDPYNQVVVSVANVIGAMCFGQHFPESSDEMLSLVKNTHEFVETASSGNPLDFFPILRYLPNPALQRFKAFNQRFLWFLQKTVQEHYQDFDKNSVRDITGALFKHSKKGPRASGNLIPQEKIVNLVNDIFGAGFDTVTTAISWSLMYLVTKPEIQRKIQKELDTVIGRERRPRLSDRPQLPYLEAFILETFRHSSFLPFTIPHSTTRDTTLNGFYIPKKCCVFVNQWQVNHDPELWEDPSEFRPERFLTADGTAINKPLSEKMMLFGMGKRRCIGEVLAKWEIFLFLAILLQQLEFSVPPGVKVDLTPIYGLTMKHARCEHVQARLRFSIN
`CCNc1ncc2ncc(=O)n(Cc3cccs3)c2n1`: the AC50 was 2 µM (active). Consider `COCCNc1ncnc2ccc(-c3ccoc3)cc12`, for which the half-maximal activity concentration (AC50) is 15.8 µM (active). On to `COC(=O)C1=C(C)NC2=C(C(=O)CCC2)C1c1cn(Cc2ccc(Cl)cc2Cl)nc1-c1ccccc1` (stereo not drawn), for which the AC50 result is “inactive”. The same measure, in the same setting: for `O=[N+]([O-])c1ccc2nc(-c3ccccc3)n(OCc3ccc(Cl)cc3)c2c1` the value was 2.24 µM (active). For the molecule `COC(=O)C/C=C\[C@H](C)[C@H](CO)NS(=O)(=O)c1ccc(C)cc1`, the activity, negative = inhibition was -2.78% [at 11.4 µM]. As for `Cc1ccccc1NC1=C(C(=O)c2ccccc2)N(C)S(=O)(=O)c2ccccc21`, the AC50 entry is “inactive”. Still for that read-out and setting: for `CCSc1nc2ccccc2n1C(=O)/C=C\c1ccc(OC)c(OC)c1` the value was 6.31 µM (active); for `Cc1cc(C)c2nc(-c3ccccn3)cc(C(=O)Nc3ccc(S(=O)(=O)Nc4cc(C)on4)cc3)c2c1`, “inactive”.

Regarding `COC(=O)C/C=C\[C@@H](C)[C@@H](/C=N\O[C@@H](C)c1cn([C@H](CO)Cc2ccccc2)nn1)OC`, the activity, negative = inhibition is -11.5% [at 11.4 µM] and 12.6% [at 11.4 µM]. Regarding `CC(C)Cn1c(-c2nn(C)cc2Cl)n[nH]c1=S`, the AC50 was 25.1 µM (active). The same measure, in the same setting: for `CC1CC(C)CN(CCCNC(=O)C2CCCN(c3nnc(N4CCCC4=O)s3)C2)C1` (stereo not drawn) the value was “inactive”; for `CN(C)c1ccnc(-c2cccc(NS(C)(=O)=O)c2)n1`, 1.58 µM (active); for `CN1C(C(=O)Nc2ccccn2)=C(O)c2sccc2S1(=O)=O`, “inactive”. `O=c1n(-c2ccccc2)c(=O)n2n1CC[C@H]1/C(=N\OCc3ccccc3)[C@H]3O[C@@H]3[C@@H](O)[C@@H]12`: the activity, negative = inhibition is -12.4% [at 11.4 µM].

`N#CC(=C(/N)Sc1ccccc1N)/C(C#N)=C(/N)Sc1ccccc1N`: the AC50 was 12.6 µM (active).

For `Cn1sc(NC(=O)c2ccccc2)nc1=O`, the AC50 result was “inactive”. For `COc1cc(CNCc2ccccn2)ccc1OCc1ccc(Cl)cc1Cl`, the concentration at half-maximal activity (AC50) was 0.316 µM (active). Turning to `CCOc1ccc(-c2nnn(CC(=O)Nc3cc(OC)ccc3OC)n2)cc1OCC`, the AC50 entry was “inactive”. On to `C[C@@]12CC3CC(N)(C1)C[C@@](C)(C3)C2`, for which the AC50 entry is “inactive”. `N#C/C(=C\Nc1ccccn1)C(=O)c1ccco1`: the activity, negative = inhibition was -22.9% [at 11.4 µM].

For `Cc1cc(C)n(-c2cc(N3CCN(C(=O)c4ccc(C(C)(C)C)cc4)CC3)ccc2[N+](=O)[O-])n1`, the AC50 result is “inactive”. Take `CCOC(=O)c1cc(C#N)c(Oc2ccccc2OC)nc1-c1ccccc1`: the concentration at half-maximal activity (AC50) was 0.708 µM (active).

On to `O=C(NC(=S)Nc1ccc(Oc2ccc(Cl)cc2)cc1)c1ccccc1`, for which the AC50 result was “inactive”. On the same count and under the same terms, for `COc1ccc(C(=O)/C=C2/c3ccccc3CC(C)(C)N2C)cc1` the value was 15.8 µM (active); for `CC(C)C(=O)c1c(C(C)C)nn2ccccc12`, 0.631 µM (active).

With `Nc1ncnc(N(c2ccccc2)C2CCCCC2)c1[N+](=O)[O-]`, the AC50 entry is “inactive”. With `Nc1nc(Sc2ccc([N+](=O)[O-])c3nonc23)c2[nH]cnc2n1`, the activity, negative = inhibition is -26.1% [at 2.29 µM].

Take `CCCN(CCC)S(=O)(=O)c1ccc(C(=O)O)cc1`: the AC50 result was “inactive”. For the molecule `COc1ccc(CNc2ccnc(-c3cccnc3)n2)c(OC)c1`, the AC50 is 0.316 µM (active). As to `O=c1n(CCCN2CCN(c3cccc(Cl)c3)CC2)nc2ccccn12`, the AC50 result is “inactive”. Still for that read-out and setting: for `Cc1nn(C)c(C)c1CNC(=O)c1cnn2c1NC(c1ccccc1)CC2C(F)(F)F` (stereo not drawn) the value was “inactive”. The same measure, in the same setting: as for `COC(=O)c1c(C)[nH]c(O)c1C=Nc1ccc(C(C)C)cc1`, the figure is 5.62 µM (active).

With `COc1ccc(NC(=O)N2CC3(CCN(C(=O)c4ccncc4)CC3)C2)cc1`, the AC50 result is “inactive”. Same read-out and setting: as for `COCC(=O)N1CCC2(CCCN(c3ncccn3)C2)CC1`, the entry is “inactive”. Regarding `COCCn1c(=O)c(-c2cccs2)nc2cnc(N3CCN(C)CC3)nc21`, the half-maximal activity concentration (AC50) was 15.8 µM (active).

`COc1ccc(OC)c(C(=O)CN2C(=O)NC(C)(c3ccccc3)C2=O)c1` (stereo not drawn): the AC50 result was “inactive”. Consider `FC(F)(F)c1nc(-c2ccncc2)ncc1-c1nnnn1-c1ccccc1`, for which the AC50 is 25.1 µM (active). Take `Cc1onc(-c2ccccc2Cl)c1C(=O)NCC(=O)O`: the AC50 result is “inactive”.

For `Cc1ccc(S(=O)(=O)c2cc(C#N)c(=O)[nH]c2N)cc1`, the AC50 result was “inactive”.

Turning to `CCC1=C(C)CN(C(=O)NCCc2ccc(S(=O)(=O)NC(=O)NC3CCC(C)CC3)cc2)C1=O` (stereo not drawn), the AC50 entry is “inactive”. The same measure, in the same setting: as for `CCCC[C@@H]1C[C@H]1C(NC(=O)c1cccs1)c1ccccc1C(F)(F)F` (stereo partly drawn), the figure is 6.31 µM (active). With `C[C@@H](N1CCOCC1)[C@@](O)(c1ccccc1)c1ccccn1`, the activity, negative = inhibition was -2.48% [at 2.29 µM]. On to `COc1cc(C2C(C(=O)c3ccc(C)o3)=C(O)C(=O)N2CCc2ccccc2)ccc1O` (stereo not drawn), for which the AC50 entry is “inactive”. As for `O=C1CCCN1CC(O)CS(=O)(=O)c1ccccc1` (stereo not drawn), the AC50 entry is “inactive”.

In the case of `C=C(C)C1CC=C(C)/C(=N/NC(=O)c2ccc(NC(=O)c3cccc(C)c3)cc2)C1` (stereo not drawn), the AC50 entry was “inactive”. With `NCc1nnn(Cc2ccccc2)c1N`, the activity, negative = inhibition is 2.27% [at 11.4 µM].

In the case of `Cc1cc(C)n(CC(=O)N/N=C/c2ccco2)n1`, the AC50 entry is “inactive”. Same read-out and setting: for `Fc1cc2nc(-c3ccncc3)[nH]c2cc1F` the value was 2 µM (active). Take `Cc1cnc(CNc2cc(-c3ccccc3Cl)ncn2)cn1`: the half-maximal activity concentration (AC50) is 15.8 µM (active). Regarding `COc1ccc(CNC(=O)C2CSC(=O)C2)cc1` (stereo not drawn), the AC50 result was “inactive”. On the same count and under the same terms, as for `O=C1CCCCC(=O)c2ccccc2N1`, the entry is “inactive”; as for `O=C(CSc1nnc(CNc2ccccc2)o1)N1CCCc2ccccc21`, 12.6 µM (active). As for `O=C(c1ccccc1)c1c[nH]c(C(=O)NCc2cccnc2)c1`, the AC50 was 3.55 µM (active).

In the case of `COc1ccccc1CN1CCC2(CC1)CCN(S(C)(=O)=O)CC2`, the AC50 result was “inactive”.

For `CN(C)S(=O)(=O)c1ccc(NC(=O)c2cc(F)c(F)cc2Cl)cc1`, the AC50 entry is “inactive”.

On to `Cc1noc(C)c1COc1cccc(C(=O)OCC(=O)N2CC(=O)Nc3ccccc32)c1`, for which the half-maximal activity concentration (AC50) was 25.1 µM (active).

For `C[C@@H]1C[C@@H]2[C@H]3CCC4=CC(=O)C=C[C@]4(C)[C@]3(Cl)[C@@H](O)C[C@@]2(C)[C@@]1(O)C(=O)CO`, the AC50 entry was “inactive”. In the case of `Cc1cc(SCC(=O)c2cccs2)nc2c(C)cccc12`, the AC50 was 0.891 µM (active).

As to `COc1ccc(C(=O)N2CCC3(CCN(Cc4ccccc4OC)CC3)CC2)cc1`, the AC50 result is “inactive”. Consider `CCOCc1cnc(C)nc1NCC(=O)c1c(C)[nH]c2ccccc12`, for which the AC50 result was “inactive”. For `O=C(OCc1ccc(Cl)cc1Cl)c1cccnc1Cl`, the concentration at half-maximal activity (AC50) is 1 µM (active). For `O=C1C[C@H](c2ccccc2)[C@@H](c2ccc(Br)cc2)O1`, the activity, negative = inhibition is -6.17% [at 11.4 µM].

Turning to `Cc1ncc(COP(=O)(O)O)c(C)c1O`, the activity, negative = inhibition was -20.3% [at 11.4 µM].

With `CCOC(=O)CSc1cc(C(F)(F)F)nc(-c2ccccn2)n1`, the half-maximal activity concentration (AC50) was 2.24 µM (active). Take `O=C(NCCCN1CCOCC1)c1cc(C(=O)C2CC2)c[nH]1`: the concentration at half-maximal activity (AC50) was 17.8 µM (active).

On to `C=C(C)C1Cc2nc(N)nc(C)c2C1` (stereo not drawn), for which the AC50 is 3.16 µM (active). Consider `O=C(c1csnn1)N1CCC2(CCCN(Cc3ccccc3)C2)CC1`, for which the AC50 entry is “inactive”.

In the case of `CCOC(=O)c1oc2ccccc2c1NC(=O)c1cc(OC)cc(OC)c1`, the half-maximal activity concentration (AC50) was 0.794 µM (active). For the molecule `Cc1cc(C)c(-c2cc([C@H](C)O/N=C3/[C@H]4OC4[C@@H](O)[C@H]4[C@H]3CCn3c(=O)n(-c5ccccc5)c(=O)n34)on2)c(C)c1` (stereo partly drawn), the activity, negative = inhibition is -8.09% [at 11.4 µM].

Turning to `O=C1c2cccc3cccc(c23)C(=O)N1CC1CCN(CC(O)COc2ccc3ccccc3c2)CC1` (stereo not drawn), the AC50 is 0.562 µM (active).

Consider `CCOC(=O)c1sc(NC(=O)CCCCCN2C(=O)c3cccc4cccc(c34)C2=O)nc1C`, for which the concentration at half-maximal activity (AC50) is 25.1 µM (active). Still for that read-out and setting: as for `CN(C)C(=C(C#N)C#N)N1CCN(c2ccc(Cl)c(Cl)c2)CC1`, the figure is 25.1 µM (active).

As to `O=[N+]([O-])c1ccc(Cl)c(/C=N/N2CCN(Cc3ccccc3)CC2)c1`, the AC50 is 2.51 µM (active).

As for `COc1cc(CNC(=O)CCCC/C=C\C(C)C)ccc1O`, the concentration at half-maximal activity (AC50) is 1.58 µM (active) and 3.16 µM (active). For `Cc1cccc(C(=O)c2ccccc2C(=O)O)c1O`, the AC50 entry is “inactive”. The same measure, in the same setting: for `CC(C)(C)NC(=O)CSc1nnc(Cc2ccc3c(c2)OCO3)n1C1CCCCC1` the value was “inactive”. As to `CCN(CC)CCOC(=O)C1(c2ccc([N+](=O)[O-])cc2)CCCC1`, the AC50 was 3.16 µM (active). On the same count and under the same terms, for `O=c1c(-c2ccc(F)cc2)nc2cnc(N3CCNCC3)nc2n1Cc1cccs1` the value was 10 µM (active). As for `Cc1cc(C)c(C#N)c(SCS(=O)c2ccc(C(C)(C)C)cc2)n1` (stereo not drawn), the AC50 is 20 µM (active). On the same count and under the same terms, for `Cc1ccc2nc(N3CCN(S(=O)(=O)c4ccc5c(c4)OCCO5)CC3)c(C#N)cc2c1` the value was “inactive”. Regarding `COc1ccc([C@@H]2CC(=O)c3c(O)cc(O[C@H]4O[C@@H](CO[C@H]5O[C@@H](C)[C@@H](O)[C@@H](O)[C@@H]5O)[C@@H](O)[C@@H](O)[C@@H]4O)cc3O2)cc1O`, the activity, negative = inhibition was -0.0093% [at 25.6 µM]. On the same count and under the same terms, as for `COC(=O)[C@@H]1O[C@@H](c2c(OC)c(OC)c(C)c(OC)c2OC)[C@H](C)[C@@H](O)[C@@H]1C`, the figure is -4.49% [at 11.4 µM]. As for `COCCNC(=O)C1CC(c2cccc(OC)c2)=NO1` (stereo not drawn), the AC50 result is “inactive”.

In the case of `Nc1ncnc2c1ncn2C[C@@H](O)C(=O)O`, the activity, negative = inhibition is -12.5% [at 11.4 µM]. As to `CCN1CCCC1CNC(=O)C(=O)Nc1ccc(OC)cc1` (stereo not drawn), the AC50 result was “inactive”.

Take `COC(=O)[C@@H]1C[C@H]1[C@@H](NC(=O)c1cc(C)on1)c1ccccc1`: the AC50 is 20 µM (active).

For the molecule `CCOC(=O)[C@@]12C[C@@H]1/C(=N/O)c1ccccc1O2`, the half-maximal activity concentration (AC50) was 3.98 µM (active). `CCCNC(=O)OC[C@@H]1O[C@H](CCO/N=C2\c3cc(OC)ccc3O[C@H](c3cccc(OC)c3)[C@H]2O)C=C[C@@H]1Oc1ccc(OC)cc1`: the activity, negative = inhibition was -14.6% [at 11.4 µM]. In the case of `CN(CCCNC(=O)C1CCC(=O)N1Cc1ccccc1Cl)c1ccccc1` (stereo not drawn), the AC50 result is “inactive”.

`C/C(CCC(=O)OC[C@@H]1O[C@H](C#Cc2ccccc2)C=C[C@@H]1Oc1ccc(C)cc1)=N/OC[C@@H](C)[C@H](OCc1ccccc1)C(C)C`: the activity, negative = inhibition is -1.97% [at 11.4 µM]. With `C=CCOc1cccc(CNn2cn[nH]c2=S)c1`, the AC50 was 3.16 µM (active). Take `CS(=O)(=O)N1CCN(c2ccc(C(=O)NC3C4CC5CC(C4)CC3C5)cc2[N+](=O)[O-])CC1` (stereo not drawn): the AC50 entry is “inactive”. Regarding `Cc1ccc2c(c1)N(CC(=O)NC1CCCc3ccccc31)C(=O)CO2` (stereo not drawn), the AC50 result was “inactive”.

Regarding `NC(N)=Nc1ccc(-c2ccc(N=C(N)N)cc2)cc1`, the activity, negative = inhibition is -1.39% [at 11.4 µM]. For the molecule `O=C(Nc1cccc(F)c1)N1CC2(CCN(S(=O)(=O)c3ccccc3)CC2)C1`, the AC50 result is “inactive”. Take `FC(F)(F)c1cc(CN2CC3(CCNCC3)C2)cc(C(F)(F)F)c1`: the AC50 entry was “inactive”.

Consider `CO[C@H]1COC(=O)[C@@H](CCSC)NC(=O)C/C=C\[C@@H](C)[C@H](OC)COC(=O)[C@@H](OCc2ccccc2)/C=C\[C@@H]1C`, for which the activity, negative = inhibition is -4.15% [at 11.4 µM]. On to `COc1cccc(Cn2c(=O)cnc3cnc(OCc4ccccc4)nc32)c1`, for which the AC50 is 12.6 µM (active).

One may read the AC50 as the midpoint of the concentration-response curve, whichever way the signal moves.

The values are drawn from PubChem BioAssay AID1851 (National Center for Advancing Translational Sciences (NCATS), 2009).
